Compound activity deposited in PubChem by several laboratories.
Compounds with a hit are over-represented: about 3.5% of the library has one in this group of screens.
Rv3671c inh = Rv3671c serine protease inhibitors, primary screen, biochemical, fluorescence polarization, M. tuberculosis H37Rv; inhibition, % at 5.96 µM; 0.048% of 320,000 active; in the data active means inhibition above about 38%;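 further: extracellular domain of Rv3671c used as enzyme; 0% = enzyme with DMSO and 100% = no enzyme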
Mtb FBA inh = Mtb FBA enzyme inhibitors, primary screen, biochemical, fluorescence, strain H37Rv; inhibition, % at 1 µM; purified M. tuberculosis FBA, fluorescence read-out; 2.3% of 360,000 active; in the data active means inhibition above about 27%;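 further: 0% = vehicle and 100% = reference inhibitor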
Target sequence (P9WQA3 whole entry, looked up): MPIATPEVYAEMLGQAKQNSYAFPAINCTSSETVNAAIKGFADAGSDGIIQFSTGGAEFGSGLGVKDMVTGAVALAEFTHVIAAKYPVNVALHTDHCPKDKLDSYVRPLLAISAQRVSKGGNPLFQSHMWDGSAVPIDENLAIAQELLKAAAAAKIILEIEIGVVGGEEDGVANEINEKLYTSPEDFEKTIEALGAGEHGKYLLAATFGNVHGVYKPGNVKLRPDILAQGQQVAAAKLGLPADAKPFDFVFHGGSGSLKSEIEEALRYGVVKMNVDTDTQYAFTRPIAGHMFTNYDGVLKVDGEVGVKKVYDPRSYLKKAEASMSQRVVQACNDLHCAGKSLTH
Mtb UGM inh = M. tuberculosis UGM enzyme inhibitors, primary screen, biochemical, fluorescence polarization, single point | UDP-galactopyranose mutase (Mycobacterium tuberculosis (strain ATCC 25618 / H37Rv)), … | purified UGM, fluorescence polarization probe displacement | inhibition, % at 10 µM | 0.06% of 320,000 active; in the data active means inhibition above about 10%, passing the limit was not always enough
GDH-TPI counter = GDH-TPI coupling enzyme inhibitors, primary screen, artefact control for M. tuberculosis FBA inhibitor project, biochemical, absorbance, full deck | 1.2% of 360,000 active | GDH-TPI coupled enzyme counterscreen, NADH absorbance | inhibition, % at 4.8 µM; in the data active means inhibition above about 30%;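 further: 0% = DMSO wells and 100% = wells lacking the enzyme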
* = called active by the depositor; nt = no result shown; + = active, no number; ! = not confirmed by another sample.

SMILES	Rv3671c inh	Mtb FBA inh	Mtb UGM inh	GDH-TPI counter
N=C1SCC(=O)N1c1ncc(Cc2ccc(F)cc2)s1	0	1	1	31*
Cc1ccsc1/C=N/NC(=O)c1c[nH]c2ccccc12	-6	7	2	45*
COc1cccc(C(=O)COc2ccc3ccc(=O)oc3c2)c1	-20	5	-1	5
COc1ccc2c(C(=O)NCCCCO)c(-c3ccc(S(C)(=O)=O)cc3)sc2c1	2	+	3	20
COc1ccc2[nH]c(=O)c(CN(CC3CCCO3)C(=O)Nc3ccccc3OC)cc2c1 (centres undefined)	nt	9	nt	15
COc1ccc2cc3cc(C(=O)NCCCN4CCOCC4)oc3nc2c1	-7	+	-1	33*
COc1ccc(C(C#N)=Cc2ccc(N(C)CCC#N)cc2)cc1	nt	-3	nt	18
COc1ccc(Cl)cc1NC(=O)NNC(=O)C(=O)Nc1ccc(F)cc1	nt	3	nt	12
Cc1ccc(S(=O)(=O)c2c(N)n(-c3ccccc3)c3nc4ccccc4nc23)cc1	-6	129*	-1	14
COc1ccc(C2NC(=O)NC3=C2C(=O)CCC3)cc1 (centres undefined)	0	0	0	-2
Cc1noc(/C=C/c2ccco2)c1S(=O)(=O)N1CCC(C(=O)NCc2ccco2)CC1	-7	1	-2	34*
Cc1ccc2nc(C)cc(Nc3ccc4c(c3)OCCO4)c2c1	8	3	-1	33*
O=C(Nc1ccc2nn(-c3ccccc3)nc2c1)c1cccnc1	-22	-1	3	35*
COc1cc(/C=N/NC(=O)c2cccc(NC(=O)c3ccccc3)c2)ccc1O	16	-5	-1	37*
Cc1ccc(NC(=O)C(=O)NCCOc2ccccc2Cl)cc1	0	-2	-1	3
O=C(NNC1=Nc2ccccc2SC1)c1ccc(Cl)cc1	5	-1	-1	38*
COc1ccccc1CNC(=O)c1c(N)n(CCCN2CCOCC2)c2nc3ccccc3nc12	nt	82*	nt	14
CC(=O)Nc1ccc(-c2ccnc3c2CC(C)(C(=O)NCc2ccco2)O3)cc1 (centres undefined)	nt	10	nt	7
Cc1ccc2c(c1)C(c1ccccc1)N(C(=O)c1cccc([N+](=O)[O-])c1)CC(=O)N2 (centres undefined)	2	1	0	11
CS(=O)(=O)Nc1ccccc1C(=O)NCc1ccccc1Cl	-4	5	-1	0
COc1ccc(-c2nc(C#N)c(NCCCn3ccnc3)o2)cc1OC	5	+	3	12
CC(C)(C)C(=O)Nc1ccc(S(=O)(=O)N2CCCC2)cc1	-8	182*	1	6
C/C(=N\NC(=S)Nc1ccccc1C)c1cc2ccccc2o1	-1	2	4	49*
COc1ccc(/C=N/Nc2cc(OC)ncn2)cc1	3	-2	2	31*
CCn1c(C(=O)O)c(S(=O)(=O)c2ccc(Cl)cc2)c2ccccc21	nt	1	2	-8
SMILES	Rv3671c inh	Mtb FBA inh	Mtb UGM inh	GDH-TPI counter
Cc1ccc(NC(=O)C(c2ccccc2)N2CCN(C(=O)c3ccco3)CC2)cc1Cl (centres undefined)	-19	0	-1	-3
O=C(N/N=C/C(Cl)=C\c1ccccc1)c1ccco1	-8	-1	1	33*
CN(c1ccccc1C(=O)O)S(=O)(=O)c1ccc2c3c(cccc13)C(=O)N2	6	4	-1	1
COc1ccc(CN2CCc3c([nH]c4ccccc34)C2)cc1Br	3	11	-1	43*
CN(C)c1ccc(/C=C/c2ccc3ccccc3[n+]2C)cc1	-58	-20	-2	-1
CC12CCC(=O)N1C(C(=O)Nc1nc(-c3cc(F)ccc3F)cs1)CS2 (centres undefined)	-2	-1	4	2
Cc1ccc(CN2CCSc3ccc(C(=O)NCCCN4CCN(C)CC4)cc32)cc1	6	161*	-4	5
CN(C)S(=O)(=O)c1ccc(N2CCCC2)c(C(=O)N2CCN(S(=O)(=O)c3ccc(F)c(F)c3)CC2)c1	nt	1	nt	-10
COc1ccc2c(c1)oc(=O)c1cc(OC)ccc12	-30	138*	2	-1
Cc1ccc(S(=O)(=O)/C(C#N)=C/c2c(N3CC(C)OC(C)C3)nc3ccccn3c2=O)cc1 (centres undefined)	-2	-3	0	9
O=C(NCCN1CCc2ccccc2C1)Nc1ccc([N+](=O)[O-])cc1	8	2	1	40*
Cc1cc(=O)oc2cc(OC(C)C(=O)N3CCOCC3)c(Cl)cc12 (centres undefined)	nt	24	nt	28
O=C(c1ccc(N2CCN(C(=O)c3cccc(F)c3)CC2)cc1)c1cccc(F)c1	1	-1	2	31*
CC1CCC(NC(=O)CN2C(=O)NC(C)(C)C2=O)CC1 (centres undefined)	7	0	0	2
O=C(N/N=C/c1ccc[nH]1)c1c[nH]c2ccccc12	nt	2	nt	32*
O=C(Cc1ccccc1)NNC(=O)c1ccccc1C(=O)O	13	-1	2	1
CCCN(CC(=O)NC(=O)NCc1ccccc1)CC(=O)Nc1ccc(F)c(F)c1F	nt	0	nt	-1
CSc1ccc(/C=N/NC(=O)c2ccc(C)c(C)c2)cc1	-5	1	0	24
COc1cc(/C=N/NC(=O)c2cccc(C(=O)N/N=C/c3ccc(O)c(OC)c3)n2)ccc1O	nt	2	4	44*
COc1ccc2c(c1)c1ncn(CCN3CCNCC3)c(=O)c1n2C	3	129*	-1	1
c1ccc2nc3ccccc3nc2c1	2	4	-1	4
CCOc1ccc(CNS(=O)(=O)c2cc(-c3cc(C)no3)ccc2OC)cc1OC	-6	-1	2	3
Cc1ccc(F)c(S(=O)(=O)NC(=O)C2(C)CCN2C(=O)CCc2ccccc2)c1 (centres undefined)	nt	2	nt	-2
CCCCC1(C)OC(=O)C(=Cc2c[nH]c3ccccc23)C(=O)O1 (centres undefined)	-1	-1	-3	5
COc1ccc(CNC(=O)c2ccc(Cl)c(S(=O)(=O)N3CCCCCC3)c2)cc1	nt	-4	nt	9
Cc1cc(C(=O)NN=Cc2ccc(-c3ccc(F)cc3)o2)c(C)o1	10	5	0	53*
N#C/C(=C\c1ccc[nH]1)C(=O)N1CCCCC1	3	0	0	31*
Cc1c(C)c2c(OCC(=O)NCC3CCC(C(=O)O)CC3)cc3c(c2oc1=O)CCC(C)(C)O3 (centres undefined)	nt	120*	nt	8
COC(=O)C1=COC(OC2OC(CO)C(O)C(O)C2O)C2C(C)CC(=O)C12 (centres undefined)	nt	-1	nt	1
Nc1nn(-c2ccccc2)nc1C(=O)OCc1ccccc1	-18	177*	0	6
